From PubChem
Only some compounds are listed: those with a hit (about 2.7% of all), similar ones and a draw of the others.
PGC1a acetyl inh: lowers PGC1a acetylation signal in U2OS cells | AlphaScreen anti-acetyl-lysine; with virally co-expressed GCN5 acetyltransferase | inhibition, % at 15.6 µM | 0.17% of 350,000 active | AID 651687;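 active means every replicate shows inhibition of at least 40%; inconclusive means mean inhibition at least 40% but some replicate below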;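 further: 0% = neutral control wells and 100% = positive control wells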
CFTR F508del cor: CFTR F508del correction in bronchial cells; CFBE cells, YFP halide quenching; stimulated with forskolin plus potentiator P3; % fluorescence drop versus neutral controls; activity (quench increase), % at 7.58 µM; AID 720511; 0.36% of 350,000 active;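 active means mean added fluorescence quench of at least 8% versus neutral control, with both replicates also reaching 8%; inconclusive means only one of the mean or replicate conditions met; inactive means mean below 8% and not both replicates reaching 8%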;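 further: cells transiently co-express mutant CFTR-F508del with the halide-sensitive YFP; corrector assay measuring rescue of mutant channel to the surface after 24 h compound exposure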
GSIS activator: primary screen for activators of insulin secretion dependent on glucose, INS-1E cells, GLuc reporter luminescence; INS-1E GLuc reporter insulin secretion, 2-3 h; activation, % at 16.6 µM; 0.61% of 370,000 active; AID 743287;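 active means lowest replicate activation of at least 40%, so every replicate reaches that level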;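 further: 0% = median of neutral control wells and 100% = median of IBMX positive control wells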
EWS-Fli block: inhibitors of EWS/Fli oncoprotein transcriptional activity; 0.67% of 350,000 active; inhibition, % at 12.6 µM; A673 NR0B1-luciferase reporter, viability-normalised;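 active means mean inhibition of at least 50% after viability correction, with every replicate also passing that limit; inconclusive means mean reaches 50% but only one of two replicates passes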;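 further: firefly luciferase signal divided by Alamar Blue viability fluorescence both relative to DMSO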
HIV Env fusion: blocks HIV Env-driven cell-cell fusion. 1.1% of 360,000 active. inhibition, % at 12.3 µM. HeLa-JRFL Env/CEM21 cell fusion, luciferase;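 active means mean replicate inhibition score of at least 50 and every replicate individually at or above 50; inconclusive means only one of the two criteria met; inactive means mean below 50 and not all replicates reaching 50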;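 further: 0% = plate neutral controls and 100% = maraviroc near 300 nM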
PAX8 reporter: inhibitors of PAX8 transcriptional activity in RMG-I cells; RMG-I TPO-luciferase reporter, SteadyGlo, 24 h; inhibition, % at 12.6 µM; 1.2% of 360,000 active;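 active means mean replicate inhibition at least 60% with every replicate also reaching 60%; inconclusive means only one of the two criteria is met; inactive means mean below 60% and not all replicates reaching 60%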;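 further: luciferase light reporting Pax8 driven TPO promoter activity; plate controls were median of neutral control wells for no effect and mitoxantrone controls for full effect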
DNA binding: DNA binding small molecules; shares compounds with EWS-Fli block; salmon sperm DNA acridine orange fluorescence polarization; AC35, µM (top dose mostly 68 µM), inactives show top-dose activity change, negative = DNA binding; 2% of 640 active;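 active means fitted curve reaches a 35% signal fall AC35 below twice the sample's top valid tested dose, actives reach about 48 µM in these data; inactive means the rest, including activity in the rising direction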;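 further: lower polarization ratio signals compound binding to DNA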
The depositor's hits bear a star; ? = inconclusive; / = no result shown; [ ] = dose if it differs, or a comment.

SMILES	PGC1a acetyl inh	CFTR F508del cor	GSIS activator	EWS-Fli block	HIV Env fusion	PAX8 reporter	DNA binding
Cc1noc(C)c1NC(=O)Nc1ccc2c(c1)C(=O)N([C@H](C)CO)C[C@@H](C)[C@@H](CN(C)Cc1ccccc1)OCCCC[C@@H](C)O2	-9	0	-1	0	8[16.7 µM]	-7	/
COC(=O)C[C@@H]1CC[C@@H]2[C@H](COc3ccc(NC(=O)Nc4cccc(Cl)c4)cc3C(=O)N2C)O1	7	1	-18	59*	40[16.7 µM]	-9	-4%
O=C(Nc1cccc(Oc2ccc3c(c2)C(=O)NC3=O)c1)c1cccs1	/	/	1	74*	16	-6	-6%
CC(C)NC(=O)N1[C@@H](CO)[C@@H](c2ccccc2)C12CN(C(=O)CN(C)C)C2	-5	-5	7	0	/	-4	/
Cc1noc(C)c1S(=O)(=O)Nc1cccc2c1O[C@@H](CN(C)S(=O)(=O)c1ccccc1)[C@@H](C)CN([C@@H](C)CO)C2=O	-5	-3	0	-2	23[16.7 µM]	-2	/
CCCCOP(=O)(c1ccc(N(C)C)cc1)C(O)c1cc(OC)c(OC)c(OC)c1 (stereo unspecified)	-6	-2	-7	-7	2	9	/
O=S(=O)(NC[C@@H]1CC[C@@H]2[C@@H](CN2Cc2cccc(-c3ccccn3)c2)O1)c1ccccc1	/	-2	/	-3	/	/	/
COc1ccc(-c2ccc3c(c2)[C@H]2[C@H](CCN2S(=O)(=O)c2ccc(OC)cc2)[C@@H](CO)N3C)cc1	2	?	-1	55*	/	79*	5%
O=C(Nc1ccccc1F)N1CCCCN2[C@H](CO)[C@H](c3ccc(/C=C/c4ccccc4)cc3)[C@H]2C1	-15	-4	-4	76*	/	-4	-8%
Cc1c(CC(=O)NCCCC(=O)O)c(=O)oc2cc3c(cc12)CCC(C)(C)O3	11	-1	6	66*	26	25	-13%
O=C(C[C@@H]1CC[C@H](NC(=O)Nc2cccc(F)c2)[C@H](CO)O1)NCC1CCCCC1	3	-1	-1	0	4[16.7 µM]	9	/
Nc1cc2c(cc1Br)[nH]c(=O)c1ccccc12	11	1	/	52*	83*	6	-2%
CCOC(=O)c1c(-c2ccc(C)cc2)csc1NC(=O)CCN1CCOCC1	5	/	-17	81*	23	13	-9%
CCCNC(=O)N1CC2(C1)[C@H](c1ccccc1)[C@H](CO)N2CC1CC1	-15	-2	4	-16	/	/	/
Cc1ccc(Nc2nc(N)nc(N)c2N=O)cc1C	4	/	/	/	/	/	/
CN(C[C@H]1N[C@@H](CO)[C@@H]1c1ccc(C2=CCCC2)cc1)C(=O)c1cccc(F)c1	76*	7	9	77*	/	111*	-18%
CN1CCN(c2ccccc2NC(=O)c2ccc(-c3ccccc3)cc2)CC1	-8	/	/	/	/	/	/
C[C@@H]1CCCCO[C@@H](CN(C)Cc2ccccc2)[C@@H](C)CN([C@H](C)CO)C(=O)c2cc(NC(=O)Nc3ccc4c(c3)OCO4)ccc2O1	-12	0	-36	-5	-35[16.7 µM]	5	/
CCN1CCS/C1=C\C=C\C1=[N+](CC)CCS1	/	2	-57	53*	41	76*	-1%
COc1ccc(NC(=O)N2CCCCN3[C@H](CO)[C@H](c4ccc(C#CCC(C)C)cc4)[C@H]3C2)cc1	-37	-1	13	73*	/	31	-2%
C[C@@H]1CN([C@@H](C)CO)S(=O)(=O)c2ccc(C#Cc3ccncc3)cc2O[C@H]1CN(C)S(=O)(=O)c1ccccc1	-2	-1	-54	73*	8[16.7 µM]	/	6%
O=C(O)c1ccccc1C(=O)Nc1ccc(Oc2ccc3ccccc3c2)cc1	0	-7	-2	58*	-8	-46	1%
C[C@@H]1CN([C@@H](C)CO)C(=O)c2cc(C#CC(C)(C)O)cnc2O[C@@H]1CN(C)C(=O)C1CCCCC1	6	0	16	-4	4[16.7 µM]	/	/
COc1ccc(C(=O)/C=C/C(=O)N(CC(=O)NC2CCCCC2)Cc2ccccc2OC)c(O)c1	/	-5	-5	?	-98	3	/
COc1ccc(-c2ccc3c(c2)[C@H]2[C@H](CCN2C(=O)NC2CCCCC2)[C@H](CO)N3C)cc1	9	2	-3	-3	/	14	/
SMILES	PGC1a acetyl inh	CFTR F508del cor	GSIS activator	EWS-Fli block	HIV Env fusion	PAX8 reporter	DNA binding
C=CCn1c(O)c(N=Nc2ccccc2)c2ccccc21	-2	-5	17	55*	3	-17	-3%
CO[C@@H]1CN(C)C(=O)c2ccc(NS(=O)(=O)c3ccccc3Cl)cc2OC[C@H](C)NC[C@H]1C	-6	0	5	1	30[16.7 µM]	/	/
C[C@@H]1CN([C@@H](C)CO)C(=O)Cc2cc(NS(=O)(=O)c3cn(C)cn3)ccc2O[C@H]1CN(C)S(=O)(=O)c1ccccc1	7	1	3	4	-9[16.7 µM]	4	/
C[C@H](NC(=O)C[C@@H]1C[C@H]2c3cc(NC(=O)C4CCC4)ccc3O[C@H]2[C@H](CO)O1)c1ccccc1	-4	1	-6	6	/	9	/
Nc1nc(=S)c2[nH]cnc2[nH]1	3	-15	6	61*	/	94*	3%
CCCNC(=O)[C@H]1[C@H](CO)[C@H]2Cn3c(ccc(-c4cccc(OC)c4)c3=O)[C@@H]1N2CC	8	2	1	3	/	/	/
COc1ccc(CCN2C(=O)C3C(C2=O)C2C=CC3C23CC3)cc1OC (stereo unspecified)	-2	0	-7	4	-12	-21	/
Cc1ccc(NC(=O)CCN2CCCCC2)cc1	16	-1	7	66*	25	10	-2%
COC(=O)C[C@@H]1CC[C@@H]2[C@H](COc3ccc(NC(=O)c4cccc(Cl)c4)cc3C(=O)N2C)O1	/	/	-4	69*	5[16.7 µM]	-20	-7%
C=C1CCN([C@H](C(=O)Nc2ccc(OC)cc2)C(C)C)S(=O)(=O)c2ccccc21	0	0	-8	-4	7	-21	/
COc1ccc(/C=C2\Oc3ccccc3C2=O)cc1	-6	1	17	62*	-299	-12	-2%
N#CC1=C(N)Oc2cc(N)ccc2C1c1cccc(Br)c1 (stereo unspecified)	-41	/	/	62*	-278	64*	6%
COc1ccc([Si](C)(C)[C@H]2[C@H](CCO)O[C@@]3(C(=O)N(Cc4ccccc4)c4ccc(N5CCCCC5=O)cc43)[C@@H]2C)cc1	8	8	/	19	26[16.7 µM]	26	/
CCN1C(=O)[C@H]2[C@H]3CN=C(SCc4ccc(C#N)cc4)N3[C@@](Cc3ccccc3)(C(=O)OC)[C@H]2C1=O	3	3	-6	-5	-16	5	/
C[C@@H]1CCCCO[C@@H](CN(C)Cc2ccc3c(c2)OCO3)[C@H](C)CN([C@@H](C)CO)C(=O)c2cc(NS(=O)(=O)c3ccc(Cl)cc3)ccc2O1	6	-3	-3	1	-16[16.7 µM]	1	/
CCC(=O)N1CC(=O)N2[C@H](CO)[C@H](c3ccc(C#CCc4ccccc4)cc3)[C@@H]2C1	-9	1	2	/	/	/	/
CC1=NN(c2ccccc2)C(=O)/C1=C\C=C\c1ccccc1	-23	-11	/	64*	-107	-16	7%
COc1cc2sc3ccc(-c4ccc(N(C)C)nc4)cc3c(=O)c2cc1OC	/	0	/	-107	-96	-92	/
